TCR act: T cell receptor activation; 330,000 tested, under 10 active; Potency, µM (highest dose often 9.22 µM), actives largely listed as activators; primary human leukocytes, anti-CD3, IL-2 HTRF, 48 h; active means well fitted activation curve with a large enough effect; inconclusive means small, poorly fitted or top-dose-only effect, or another doubt; inactive means no such curve, though single readings can be large or run the other way
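Using a-CD3 beads without co-stimulation, primary human leukocytes were exposed to compounds for 48 hr. An HTRF IL-2 kit measured the cytokine, with europium-to-d2 energy transfer producing emission at 665nm upon 320nm excitation.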
gsp antag: antagonizes gsp, the McCune-Albright syndrome mutation; gsp-mutant cells, cAMP HTRF, 30 min; 340,000 compounds, 0.4% hits; Potency, µM (top dose mostly 76.9 µM), hits mostly inhibitors; calls by dose curve; cell line not stated here;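 further: intracellular cAMP measured with PDE inhibitor Ro 20-1724 present during compound exposure; nearly all actives have a fitted effect of over 65% in size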
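Cells in G418 medium, seeded 16-24 h, 37C; buffer exchange to DPBS + 1 mM CaCl2, 0.5 mM MgCl2, 0.05% BSA; cpds in DMSO + […] (300 uM stock), 30 min 37C; HTRF cAMP detection.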
gsp ag: activates gsp, the McCune-Albright syndrome mutation; gsp mutant cells, cAMP HTRF, 30 min; Potency, µM (titrated, usually from 76.9 µM), most hits filed as activators; 340,000 compounds, 0.13% hits; AID 624287; active means well fitted activation curve with a large enough effect; inconclusive means small, poorly fitted or top-dose-only effect, or another doubt; inactive means no such curve, though single readings can be large or run the other way; cell line not stated here;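 further: phosphodiesterase inhibitor Ro 20-1724 added with compounds to block cAMP breakdown; nearly all actives have a fitted effect of over 60% in size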
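Cells in DMEM/10% FBS with G418 were pretreated with compounds in DMSO plus […] (300 uM stock) for 30 min at 37C. cAMP was measured by HTRF (cAMP-d2 plus anti-cAMP antibody-K) after 30 min at room temperature.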
Pin1 inhibitor: human Pin1 inhibition. Pin1 FP peptide displacement, HiFluor488, 10 min. Potency, µM (series often up to 115 µM), most hits filed as inhibitors. 390,000 compounds, 0.009% hits. AID 504891; active means well fitted inhibition curve with a large enough effect in the polarisation, with a control signal flat, not every such curve was filed as active; inconclusive means small, poorly fitted or top-dose-only effect, or effect the other way, or a change in a side signal; inactive means no such curve, though single readings can be large or run the other way; the % refers to the polarisation
TSHR antag: human thyrotropin receptor antagonism; TSHR-expressing cells, TSH-stimulated cAMP HTRF, 2 h; active compounds read low; activity change, negative = inhibition, % at 11.5 µM; 330,000 compounds, 0.2% hits; AID 504810; P16473;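 active means activity change below a set negative limit, meaning inhibition stronger than a set level, cut at about -70% in these data; inconclusive means activity change between two set negative limits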
Target sequence (P16473 whole entry, looked up): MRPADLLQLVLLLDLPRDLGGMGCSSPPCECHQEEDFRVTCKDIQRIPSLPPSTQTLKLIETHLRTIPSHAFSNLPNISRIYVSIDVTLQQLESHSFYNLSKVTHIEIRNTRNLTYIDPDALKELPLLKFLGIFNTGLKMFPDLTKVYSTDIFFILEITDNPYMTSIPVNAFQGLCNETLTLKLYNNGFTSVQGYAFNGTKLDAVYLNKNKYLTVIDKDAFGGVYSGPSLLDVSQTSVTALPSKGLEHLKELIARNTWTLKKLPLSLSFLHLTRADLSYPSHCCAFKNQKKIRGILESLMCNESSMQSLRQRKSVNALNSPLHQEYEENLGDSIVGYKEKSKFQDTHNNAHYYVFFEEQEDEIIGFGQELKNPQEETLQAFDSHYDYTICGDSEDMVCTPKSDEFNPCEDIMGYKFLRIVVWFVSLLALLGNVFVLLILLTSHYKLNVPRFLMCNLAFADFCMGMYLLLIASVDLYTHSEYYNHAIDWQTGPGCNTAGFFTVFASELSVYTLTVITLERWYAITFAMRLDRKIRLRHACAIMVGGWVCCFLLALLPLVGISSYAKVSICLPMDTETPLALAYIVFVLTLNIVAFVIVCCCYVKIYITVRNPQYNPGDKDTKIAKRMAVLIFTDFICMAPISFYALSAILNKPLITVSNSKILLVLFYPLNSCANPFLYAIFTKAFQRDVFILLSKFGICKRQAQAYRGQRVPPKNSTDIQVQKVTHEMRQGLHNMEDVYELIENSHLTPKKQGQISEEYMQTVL
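Competitive HTRF cAMP read-out (cryptate anti-cAMP antibody, cAMP-d2; 30 min, room temperature) in freshly harvested TSHR cells. Compounds added before TSH at EC80 (4nM final), followed by 2 hours' incubation at 37 deg C.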
A number is an active result; n = inactive; u = inconclusive; x = no result shown; [ ] = dose if it differs, or a comment. Rows were chosen to be rich in hits. Some 0.63% of all compounds tested hit in one or more screens of this group.

SMILES	TCR act	gsp antag	gsp ag	Pin1 inhibitor	TSHR antag
COc1ccc(-n2cc3c(-c4cccc(Br)c4)nnc(C)c3n2)cc1	n	40µM	n	u	n
Cc1cccc2cc(/C=C3\N=C(c4ccccc4)OC3=O)c(N3CCOCC3)nc12	n	n	u	76µM	n
CCOC(=O)N1CCN(C(=O)c2oc3ccc(S(=O)(=O)N4CC(C)CC(C)C4)cc3c2C)CC1 (centres undefined)	x	35.5µM	n	n	n
COC(=O)CCN(C)CCC(=O)OC	n	50µM	n	n	n
O=S(=O)(Nc1ccc(O)c(Sc2nc3ccccc3s2)c1)c1cccc2ccccc12	n	n	n	n	-88.0
Cc1csc(=O)n1CCC(=O)OCC(=O)c1c(N)n(C)c(=O)n(C)c1=O	n	n	25µM	n	n
O=C(CSc1ccc(-c2ccc3c(c2)OCO3)nn1)Nc1nccs1	n	n	n[15.4 µM]	n	n
O=C1c2ccccc2C(=O)N1CCCCc1cn(C[C@H]2CC[C@@H]([C@@H]3CC[C@H](Cn4cc(CCCCN5C(=O)c6ccccc6C5=O)nn4)O3)O2)nn1	n	32µM	x	u	n
CCOC(=O)C1=C(C)C(c2ccccc2OC)NC(=O)N1 (centres undefined)	n	n	n	n	x
CCN(CC)c1ccc(C(=O)OCC(=O)N2CCCC2)cc1	n	n	n	n	-111
O=[N+]([O-])c1c(NCCCO)cc(Sc2nc3ccccc3s2)c2nonc12	n	n	n	u	-94
CN1/C(=C\C(=O)c2ccco2)C(C)(C)c2ccccc21	n	35µM	n	u	n
COc1ccccc1NS(=O)(=O)c1cc(NC(=O)c2ccc(Cl)nc2)ccc1Cl	n	32µM	n[15.4 µM]	n	n
N#C/C(=N\Nc1ccccc1Cl)C(=O)c1ccccc1	n	u	n	n	n
O=C(COC(=O)c1cc(S(=O)(=O)N2CCOCC2)ccc1Cl)NCc1ccccc1	n	n	n	n	n
Cc1ccnc(NS(=O)(=O)c2ccc(NC(=O)Cc3ccccc3)cc2)n1	n	n	n	n	n
Cc1cc(=O)[nH]c(SCC(=O)C23CC4CC(CC(C4)C2)C3)c1C#N	n	35.5µM	n	n	n
CSc1nsc2nc(=O)c(/C=C3\C=Nc4ccccc43)c(N)n12	n	32µM	n	u	n
CCOc1ccc(CCNC(=O)c2ccc3c(=O)[nH]c4c(C(=O)NC(C)C)sc(=S)n4c3c2)cc1	n	u	n	n	-85.5
O=C(O)c1cc(-c2ccccc2)nc(-c2ccccc2)c1	n	32µM	n	n	n
Cc1ccc(C)c(C(=O)OCC(=O)Nc2cccc(S(=O)(=O)N3CCCCC3)c2)c1	n	25µM	n	n	u
O=C1/C(=C\c2cc([N+](=O)[O-])ccc2O)SC(=S)N1Cc1ccc(Cl)cc1	n	u	n	u	-83.5
O=C(Nc1cccc([N+](=O)[O-])c1)c1ccc2nc(N3C(=O)CCC3=O)sc2c1	n	u	n	u	n
Cc1ccc(C(=O)NCC(=O)OCC(=O)c2ccc(Br)s2)cc1	n	n	14.1µM	n	n
Cc1nonc1NC(=O)CSc1nc(CCC2CCCC2)nc2ccccc12	n	n	20µM	u	n
SMILES	TCR act	gsp antag	gsp ag	Pin1 inhibitor	TSHR antag
O=C(NC1CCN(Cc2ccccc2)CC1)c1cc(S(=O)(=O)N2CCOCC2)ccc1Cl	n	50.1µM	n	n	x
CCn1nc([N+](=O)[O-])c(C(C#N)c2nc3ccccc3n2C)c(Cl)c1=O (centres undefined)	n	n	n	n	n
COc1ccc(NS(=O)(=O)c2cc(NC(=O)C3=NN(c4ccccc4)C(=O)CC3)ccc2C)cc1	n	n	n	n	x
O=C(CN1C(=O)c2cccc([N+](=O)[O-])c2C1=O)N1CCN(c2ccc(F)cc2)CC1	n	n	n[15.4 µM]	n	n
CCc1ccc(-c2csc(NC(=O)C3=NN(c4ccccc4)C(=O)CC3)n2)cc1	n	u	n	n	n
N#C/C(=C/c1ccc(N2CCCC2)c([N+](=O)[O-])c1)c1nc2ccccc2[nH]1	n	n	n	n	n
Cc1ccc(NC(=S)NCc2cccn2C)cc1	n	n	n	n	n
CC(=O)c1ccc(NS(=O)(=O)c2cc3[nH]c(=O)c(=O)[nH]c3cc2C)cc1	x	x	x	n	x
Cc1ccc(C(=O)Nc2nc(=O)n(C(=O)CC(C)C)s2)cc1	n	n	n	n	n
O=C(O)c1ccc(CCCc2ccccc2)cc1	n	n	n	n	x
CCc1cc(=O)oc2c3c(cc(OCC(=O)NCCCOC)c12)OC(C)(C)CC3	n	n	n	n	n
Cc1noc(NS(=O)(=O)c2ccc(N/C=C\C(=O)c3ccncc3)cc2)c1C	n	n	20µM	n	n
CCCn1nc([N+](=O)[O-])c(C(C#N)c2nc3ccccc3s2)c(Cl)c1=O (centres undefined)	n	31.6µM	n	u	-76.0
Cn1cccc1Cc1nnc(SCC(=O)Nc2ccc(F)cc2F)n1-c1ccc(F)cc1	n	n	n	n	n
O=C1CN(c2nc(-c3cccnc3)nc3sc4c(c23)CCCC4)CCN1	n	n	25µM	n	n
CC1OC(OC2C(CO)OC(OCC3OC(OC(=O)[C@@]45CCC(C)(C)C[C@@H]4C4=CC[C@@H]6[C@@]7(C)CCC(OC8OCC(O)C(O)C8OC8OC(C)C(O)C(O)C8O)[C@@](C)(CO)C7CC[C@@]6(C)[C@]4(C)CC5)C(O)C(O)C3O)C(O)C2O)C(O)C(O)C1O (some centres undefined)	n	40µM	x	n	x
COc1ccc(Nc2nc(NCCO)nc(N3CCCC3)n2)cc1	n	x	x	u	x
Cc1nc(SCC(=O)Nc2cccc(S(=O)(=O)N3CCOCC3)c2)nc(C)c1C	n	n	u	n	n
Cc1cccc(C)c1NC(=O)CS(=O)(=O)c1nc(-c2ccc(Cl)cc2)cn1-c1ccccc1	x	x	x	n	x
CN1CCN(C(=O)C2CCN(S(=O)(=O)c3ccc(F)cc3)CC2)CC1	n	n	n	n	n
CNC(=O)COC(=O)/C=C/c1cn(-c2ccccc2)nc1-c1ccc2c(c1)OCCO2	n	n	n[15.4 µM]	n	n
COc1ccc(CCNc2nc(-c3ccc(O)cc3)cs2)cc1OC	n	35.5µM	n	n	n
CC(OC(=O)c1cc(=O)[nH]c2ccccc12)C(=O)NCc1ccccc1 (centres undefined)	n	n	n[15.4 µM]	n	n
CCCc1nc(SCC(=O)c2ccccc2)c2c(=O)n(C)c(=O)n(C)c2n1	n	35µM	n	u	n
CSc1cccc(NS(=O)(=O)c2ccc3[nH]cc(C(=O)N4CCCCCC4)c(=O)c3c2)c1	x	x	x	n	x
SMILES	TCR act	gsp antag	gsp ag	Pin1 inhibitor	TSHR antag
Cc1ccc(C(=O)NC(=S)Nc2ccc(-c3cc4ccccc4oc3=O)cc2)c(C)c1	n	n	20µM	n	n
COc1ccc(S(=O)(=O)NCCSCc2cccs2)cc1	n	32µM	n	n	n
Cc1ccc(C2=N/C(=C/N3CCOCC3)C(=O)O2)cc1	n	n	n	n	n
COc1ccc2[nH]c3c(NCCC4=CCCCC4)ncnc3c2c1	n	28µM	n[15.4 µM]	n	-73
CCc1ccc(NS(=O)(=O)c2cc3[nH]c(=O)c(=O)[nH]c3cc2C)cc1	n	n	n	n	-140
CNc1c(NC(=O)c2ccc3c(c2)OCO3)c(=O)oc2ccccc12	n	n	n	n	-136
Cc1cc(C(=O)NC2CCCc3c2cnn3-c2cc(F)cc(F)c2)nn1C (centres undefined)	n	n	n	n	n

High-throughput results from PubChem BioAssay.
